# According to PubChem BioAssay (Tox21):
# Where “and” joins values, the source holds several entries; their conditions need not be identical. Equal entries are not always repeated. Results filed as inconclusive are left out. Calls of active or inactive are those of the source. Calls come from the whole dose curve; as a rule, active = well fitted cell-killing curve with a large enough effect in the repeat runs; inconclusive = weak or mixed curves, or effect the other way; inactive = flat fitted curve, though single readings scatter.
# Assay: qHTS RealTime-Glo MT Cell Viability Assay in HEK293 cells - 8 hour (AID 1224887); note: nearly all actives have a fitted effect of over 50% in size; for activity change, negative = cytotoxicity: top concentration of the series differs between compounds
# Conditions: RealTime-Glo luminescence; series mostly up to 76.8 µM; activity change, negative = cytotoxicity: at the top concentration
# Source text: U.S. Tox21 Program National Center for Advancing Translational Sciences [NCATS] NIH Chemical Genomics Center [NCGC] U.S. Environmental Protection Agency [EPA] National Institutes of Environmental Health Sciences [NIEHS] National Toxicology Program [NTP] U.S. Food and Drug Administration [FDA] Tox21 Assay Overview: Measure of cell viability is critical in the cell-base assay. Analysis of cell viability is necessary for the characterization of cell responses to cytotoxic drugs and environmental stress. A RealTime-Glo MT Cell Viability Assay to monitor cell viability in real time of continues cell culture during 40 hours of compound treatment was used to screen Tox21 10K library compounds in Hek293 cells. The RealTime-Glo MT Cell Viability Assay is a nonlytic, homogeneous, bioluminescent method to measure cell viability in real time using a simple, plate-based method. The assay involves adding NanoLuc luciferase and a cell-permeant prosubstrate to cells in culture. Viable cells reduce the proprietary prosubstrate to generate a substrate for NanoLuc luciferase. This substrate diffuses from cells into the surrounding culture medium, where it is rapidly used by the NanoLuc Enzyme to produce a luminescent signal. The signal correlates with the number of viable cells, making the assay well suited for cytotoxicity studies.
# Tox21 Assay Protocol Summary: The mixture of Hek293 cell suspension and reagents were dispensed at 600cells/6 ul/well in 1536-well tissue culture treated black solid bottom plates using a Multidrop dispenser. After the assay plates were incubated at a 37 C/5% CO2 incubator for 5 hours, 23 nL of compounds dissolved in DMSO, positive and negative controls was transferred to the assay plate by a pintool work station. The plates were incubated at 37 C for 40 hours. The luminescence intensity were measured at 0h, 8h, 16h, 24h, 32h and 40h time points using ViewLux plate reader during compound treatment.
# % is set by controls: 0 for no effect and ±100 for the full control effect; potency is the fitted concentration of half-maximal effect.
Structure (SMILES),Potency,"activity change, negative = cytotoxicity"
Oc1c(Cl)cc(Cl)cc1Sc1cc(Cl)cc(Cl)c1O,inactive,–
c1ccc2c(c1)CCCC2C1=NCCN1 (stereo not given),–,6.63% [at 35.3 µM] (inactive)
O=C(OCc1ccccc1)c1ccc(O)cc1,–,-17.8% [at 35.3 µM] (inactive)
CCC(=O)/C=C/C1C(C)=CCCC1(C)C (stereo not given),inactive,–
CO[Si](OC)(OC)c1ccccc1,–,-9.1% (inactive)
CCOc1ccc2c(c1)C(C)=CC(C)(C)N2,–,-22.4% (inactive)
CC(=O)N[C@@H](CS)C(=O)O,inactive,–
CCCCCCC(O)CCCCCCCCCCC(=O)O (stereo not given),inactive,–
CC(C)CCOCc1ccccc1,–,-3.79% (inactive)
CCC[C@H](N[C@@H](C)C(=O)N1[C@H](C(=O)O)C[C@@H]2CCCC[C@@H]21)C(=O)OCC,inactive,–
Cc1scc2c1N(C(=O)CN1CCN(C)CC1)c1ccccc1NC2=O,–,6.73% [at 35.3 µM] (inactive)
C#CC(C)(CC)OC(=O)c1ccccc1C(=O)O (stereo not given),–,11.4% [at 35.3 µM] (inactive)
COc1ccc(CCN2CCC(Nc3nc4ccccc4n3Cc3ccc(F)cc3)CC2)cc1,12.6 µM (active) and 9.52 µM (active),–
CC1COC(=O)O1 (stereo not given),inactive,–
COC(c1ccccc1)(c1ccccc1)[C@H](Oc1nc(C)cc(C)n1)C(=O)O,–,-1.58% [at 35.3 µM] (inactive)
CC(C)CCOC(=O)c1ccc(N(C)C)cc1,–,-8.31% [at 35.3 µM] (inactive)
Clc1ccc2c(c1)C(N1CCNCC1)=Nc1ccccc1O2,inactive,–
CCCCC/C=C/CC1CC(=O)OC1=O (stereo not given),–,14.1% (inactive)
CCOc1ccccc1C(N)=O,inactive,–
Cc1cc(Cc2cc(C)cc(C(C)(C)C)c2O)c(O)c(C(C)(C)C)c1,15.6 µM (active) and 19.5 µM (active),–

Structure (SMILES),Potency,"activity change, negative = cytotoxicity"
NC(N)=NC(=O)Cc1c(Cl)cccc1Cl,–,-0.647% [at 35.3 µM] (inactive)
c1ccc2n[nH]nc2c1,inactive,–
CCn1c2ccccc2c2cc(N)ccc21,inactive,–
O=C(O)Cn1cnnn1,–,3.09% [at 35.3 µM] (inactive)
NC(=Nc1ccccc1)Nc1ccccc1,–,0.331% [at 35.3 µM] (inactive)
CC(C)(C)NCC(O)COc1ccccc1OCC1CCCO1 (stereo not given),–,-2.28% [at 35.3 µM] (inactive)
CC(=O)OCCOCCOCCOC(C)=O,inactive,–
C/C=C/c1ccc(OCC)c(O)c1,inactive,–
O=C1OC2(c3ccc(O)cc3Oc3cc(O)ccc32)c2ccccc21,inactive,–
O=Nc1ccc(Nc2ccccc2)cc1,15.6 µM (active) and 21.9 µM (active),–
CN(C)c1ccc2nc3ccc(=[N+](C)C)cc-3sc2c1,2.97 µM (active) and 2.75 µM (active) and 3.01 µM (active),–
CCC(C)(Oc1ccc(C2(c3ccc(OC(C)(CC)C(=O)O)cc3)CCCCC2)cc1)C(=O)O (stereo not given),–,5.43% [at 35.3 µM] (inactive)
NC12CC3CC(CC(C3)C1)C2,–,-2.13% [at 35.3 µM] (inactive)
OCC(CO)N[C@H]1C[C@](O)(CO)[C@@H](O)[C@H](O)[C@H]1O,–,7.87% [at 35.3 µM] (inactive)
c1ccc2cc3c(ccc4ccccc43)cc2c1,inactive,–
CC(=O)Nc1ccc(C(=O)CCl)cc1,–,-4.18% (inactive)
O=S(=O)(O)c1ccc2nc(-c3ccccc3)[nH]c2c1,inactive,–
CCN(CC)CCOc1ccc(/C(=C(\Cl)c2ccccc2)c2ccccc2)cc1,12.6 µM (active) and 21.3 µM (active),–
Cc1cc(OCCOCC[N+](C)(C)Cc2ccccc2)ccc1C(C)(C)CC(C)(C)C,48.7 µM (active) and 23.9 µM (active),–
CC(C)CCCCCCc1ccc(O)cc1,19.8 µM (active),–
